# Measurements: ChEMBL document CHEMBL4303097 (2020)
# Whole data set: some 1,500 compounds, median “Inhibition index” near 0.17, cut for the highest 2% near 1.3. The sample holds the highest values, similar compounds and a random draw of the others, so the mix is not that of the screen.
# Test system: SARS-CoV-2
# Experiment: Inhibition of cell viability relative to arbidol control (inhibition index > 1 indicates higher activity) measured by fluorescence (OD590nm) in Vero E6 cells infected with SARS-CoV-2 (strain BavPat1) at MOI 0.002 after 72hrs
# Format: functional, Chlorocebus sabaeus, Vero C1008
row,Structure (SMILES),Inhibition index
1,CN1CCC(=C2c3ccccc3CC(=O)c3sccc32)CC1.O=C(O)/C=C/C(=O)O [KETOTIFEN FUMARATE],0.837
2,CC(C)(C)C(=O)OCOC(=O)[C@@H]1N2C(=O)[C@@H](NC(=O)[C@H](N)c3ccccc3)[C@H]2SC1(C)C [PIVAMPICILLIN],0.3125
3,CC[C@H]1OC(=O)[C@H](C)[C@@H](O[C@H]2C[C@@](C)(OC)[C@@H](O)[C@H](C)O2)[C@H](C)[C@@H](O[C@@H]2O[C@H](C)C[C@H](N(C)C)[C@H]2O)[C@](C)(O)C[C@@H](C)[C@@H]2N[C@@H](COCCOC)O[C@H]([C@H]2C)[C@]1(C)O [DIRITHROMYCIN],0.105
4,C#C[C@]1(O)CC[C@H]2[C@@H]3CCC4=CC(=O)CC[C@]4(C)[C@H]3CC[C@@]21C [ETHISTERONE],0.1353
5,CC(=O)[C@H]1CC[C@H]2[C@@H]3CCC4=CC(=O)CC[C@]4(C)[C@H]3CC[C@]12C [PROGESTERONE],0.4087
6,COc1cccc2c1C(=O)c1c(O)c3c(c(O)c1C2=O)C[C@@](O)(C(=O)CO)C[C@@H]3O[C@H]1C[C@H](N)[C@H](O)[C@H](C)O1.Cl [DOXORUBICIN HYDROCHLORIDE],-0.06911
7,CCN(CC)CCOC(=O)C(c1ccccc1)c1ccccc1.Cl [ADIPHENINE HYDROCHLORIDE],0.1368
8,Cc1ccc(/C(=C\CN2CCCC2)c2ccccn2)cc1.Cl,0.8569
9,CCN1CCC[C@H]1CNC(=O)c1c(OC)ccc(Br)c1OC.Cl,0.3465
10,Cl.NC1CCN(c2nc3c(cc2F)c(=O)c(C(=O)O)cn3-c2ccc(F)cc2F)C1 (stereo not given),0.1095
11,CCOC(=O)[C@H](CCc1ccccc1)N[C@@H](C)C(=O)N1[C@H](C(=O)O)C[C@H]2CCCC[C@@H]21 [TRANDOLAPRIL],0.1383
12,C[C@]12CC[C@@H]3c4ccc(O)cc4C[C@@H](CCCCCCCCC[S+]([O-])CCCC(F)(F)C(F)(F)F)[C@H]3[C@@H]1CC[C@@H]2O (stereo not given in full) [FULVESTRANT],0.187
13,Cc1cc(/C=C/c2ccc3cc(N(C)C)ccc3[n+]2C)c(C)n1-c1ccccc1.Cc1cc(/C=C/c2ccc3cc(N(C)C)ccc3[n+]2C)c(C)n1-c1ccccc1.O=C([O-])c1cc2ccccc2c(Cc2c(O)c(C(=O)[O-])cc3ccccc23)c1O [PYRVINIUM PAMOATE],-0.3469
14,CCCCOc1ccc(OCCCN2CCOCC2)cc1.Cl [PRAMOXINE HYDROCHLORIDE],0.1376
15,CC(=O)OCC(=O)[C@@]12OC(C)(C)O[C@@H]1C[C@H]1[C@@H]3C[C@H](F)C4=CC(=O)C=C[C@]4(C)[C@@]3(F)[C@@H](O)C[C@@]12C [FLUOCINONIDE],0.2896
16,CN[C@@H]1[C@@H](O)[C@@H](O[C@@H]2[C@@H](O)[C@H](O[C@H]3O[C@H](CN)CC[C@H]3N)[C@@H](N)C[C@H]2N)OC[C@]1(C)O.CN[C@@H]1[C@@H](O)[C@@H](O[C@@H]2[C@@H](O)[C@H](O[C@H]3O[C@H]([C@@H](C)N)CC[C@H]3N)[C@@H](N)C[C@H]2N)OC[C@]1(C)O.CN[C@@H]1[C@@H](O)[C@@H](O[C@@H]2[C@@H](O)[C@H](O[C@H]3O[C@H]([C@@H](C)NC)CC[C@H]3N)[C@@H](N)C[C@H]2N)OC[C@]1(C)O.O=S(=O)(O)O,0.01806
17,CCN(CC)CCCC(C)Nc1ccnc2cc(Cl)ccc12.O=P(O)(O)O.O=P(O)(O)O (stereo not given) [CHLOROQUINE PHOSPHATE],1.351
18,CC(C(=O)[O-])c1cccc(Oc2ccccc2)c1.CC(C(=O)[O-])c1cccc(Oc2ccccc2)c1.O.O.[Ca+2] (stereo not given) [FENOPROFEN CALCIUM],0.03953
19,CCCSS/C(CCO)=C(\C)N(C=O)Cc1cnc(C)nc1N,0.2056
20,Cl.O=C(OCC(O)CO)c1ccccc1Nc1ccnc2cc(Cl)ccc12 (stereo not given),0.07624

row,Structure (SMILES),Inhibition index
1,CC(=O)S[C@@H]1CC2=CC(=O)CC[C@]2(C)[C@H]2CC[C@@]3(C)[C@@H](CC[C@@]34CCC(=O)O4)[C@H]12 [SPIRONOLACTONE],0.4829
2,C[C@]12CCC(=O)C(O)=C1CC[C@@H]1[C@@H]2CC[C@]2(C)C(=O)CC[C@@H]12 [FORMESTANE],1.365
3,C[C@]12CCC(=O)C=C1C=C[C@@H]1[C@@H]2CC[C@@]2(C)[C@H]1CC[C@@]2(O)CCC(=O)[O-].[K+] [CANRENOATE POTASSIUM],0.2042
4,CC(O)C(=O)O.CCOc1ccc2nc3cc(N)ccc3c(N)c2c1,0.4974
5,CC(C)(C(=O)O)c1ccc(C(O)CCCN2CCC(C(O)(c3ccccc3)c3ccccc3)CC2)cc1.Cl (stereo not given) [FEXOFENADINE HYDROCHLORIDE],0.6767
6,CC(=O)O.O=C(NCC1CCCCN1)c1cc(OCC(F)(F)F)ccc1OCC(F)(F)F (stereo not given) [FLECAINIDE ACETATE],0.049
7,CC(C)(O/N=C(\C(=O)N[C@@H]1C(=O)N2C(C(=O)[O-])=C(C[n+]3ccccc3)CS[C@H]12)c1csc(N)n1)C(=O)O.O.O.O.O.O,0.06868
8,Nc1c2ccccc2nc2ccccc12 [AMINACRINE],-0.2464
9,CC1=C(/C=C/C(C)=C/C=C/C(C)=C\C(=O)O)C(C)(C)CCC1 [ISOTRETINOIN],1.484
10,Cl.O.O.O=C1CC[C@@]2(O)[C@H]3Cc4ccc(O)c5c4[C@@]2(CCN3CC2CC2)[C@H]1O5,0.1496
11,C[C@@H]1C[C@H]2[C@@H]3C[C@H](F)C4=CC(=O)C=C[C@]4(C)[C@@]3(Cl)[C@@H](O)C[C@]2(C)[C@H]1C(=O)COC(=O)C(C)(C)C [CLOCORTOLONE PIVALATE],0.111
12,C[C@]12CC[C@H](O)CC1=CC[C@@H]1[C@@H]2CC[C@]2(C)C(=O)CC[C@@H]12 [PRASTERONE],0.9295
13,CCN(CC)CCNC(=O)c1ccc(N)cc1.Cl [PROCAINAMIDE HYDROCHLORIDE],0.2557
14,C/C(=C(\CCOC(=O)c1ccccc1)SS/C(CCOC(=O)c1ccccc1)=C(\C)N(C=O)Cc1cnc(C)nc1N)N(C=O)Cc1cnc(C)nc1N,1.055
15,Nc1ccc(S(=O)(=O)[N-]c2cnc3ccccc3n2)cc1.[Na+] [SULFAQUINOXALINE SODIUM],-0.000446
16,CC(C)OC(=O)CCC/C=C\C[C@H]1[C@H](CC[C@@H](O)CCc2ccccc2)[C@@H](O)C[C@H]1O,0.1555
17,CCCCc1oc2ccccc2c1C(=O)c1cc(I)c(OCCN(CC)CC)c(I)c1.Cl [AMIODARONE HYDROCHLORIDE],-0.1051
18,CN1CCN2c3ccccc3Cc3ccccc3C2C1.Cl (stereo not given) [MIANSERIN HYDROCHLORIDE],0.175
19,CCOC(=O)C(C)(N)Cc1cc(I)c(Oc2cc(I)c(O)c(I)c2)c(I)c1.Cl (stereo not given),0.3664
20,CCOc1ccc2nc(S(N)(=O)=O)sc2c1 [ETHOXZOLAMIDE],2.099

row,Structure (SMILES),Inhibition index
1,O=C1CN(/N=C/c2ccc(-c3ccc([N+](=O)[O-])cc3)o2)C(=O)[N-]1.[Na+] [DANTROLENE SODIUM],0.3986
2,N=C(N)NCCN1CCCCCCC1.N=C(N)NCCN1CCCCCCC1.O=S(=O)(O)O [GUANETHIDINE SULFATE],0.04902
3,C/C(=C(/CCO)SSCC1CCCO1)N(C=O)Cc1cnc(C)nc1N.Cl (stereo not given),1.385
4,CNC1(C)C2CCC(C2)C1(C)C.Cl (stereo not given) [MECAMYLAMINE HYDROCHLORIDE],0.674
5,CCSc1ccc2c(c1)N(CCCN1CCN(C)CC1)c1ccccc1S2.O=C(O)/C=C\C(=O)O,-0.4349
6,Cc1cc(C(C)(C)C)c(O)c(C)c1CC1=NCCN1.Cl [OXYMETAZOLINE HYDROCHLORIDE],0.08485
7,CCN1CCN(C(=O)N[C@@H](C(=O)N[C@@H]2C(=O)N3C(C(=O)O)=C(CSc4nnnn4C)CS[C@H]23)c2ccc(O)cc2)C(=O)C1=O.O.O [CEFOPERAZONE DIHYDRATE],0.2339
8,COCCc1ccc(OCC(O)CNC(C)C)cc1.COCCc1ccc(OCC(O)CNC(C)C)cc1.O=C(O)C(O)C(O)C(=O)O (stereo not given) [METOPROLOL TARTRATE],0.03331
9,CCN(CC)CCCC(C)Nc1c2ccc(Cl)cc2nc2ccc(OC)cc12.Cl.Cl.O.O (stereo not given) [QUINACRINE HYDROCHLORIDE],-0.1724
10,COc1c(-c2ccc3cc(NS(C)(=O)=O)ccc3c2)cc(-n2ccc(=O)[nH]c2=O)cc1C(C)(C)C [DASABUVIR],0.184
11,CCC(=O)OC(OP(=O)(CCCCc1ccccc1)CC(=O)N1C[C@H](C2CCCCC2)C[C@H]1C(=O)O)C(C)C (stereo not given in full),1.038
12,C[C@]12CC[C@H]3[C@@H](CCC4=CC(=O)CC[C@@]43C)[C@@H]1CC[C@@H]2C(=O)CO [DESOXYCORTICOSTERONE],0.868
13,CC[C@H]1OC(=O)[C@H](C)[C@@H](O[C@H]2C[C@@](C)(OC)[C@@H](O)[C@H](C)O2)[C@H](C)[C@@H](O[C@@H]2O[C@H](C)C[C@H](N(C)C)[C@H]2O)[C@](C)(O)C[C@@H](C)C(=O)[C@H](C)[C@@H](O)[C@]1(C)O [ERYTHROMYCIN],0.0005254
14,C#CCN(C)[C@H](C)Cc1ccccc1.Cl [SELEGILINE HYDROCHLORIDE],0.2358
15,CN[C@@H]1[C@H](O)[C@H](NC)[C@H]2O[C@@]3(O)C(=O)C[C@@H](C)O[C@H]3O[C@@H]2[C@H]1O.Cl.Cl,0.1494
16,C[C@H](O)[C@H](O)[C@H]1CNc2[nH]c(N)nc(=O)c2N1.Cl.Cl [SAPROPTERIN DIHYDROCHLORIDE],0.4022
17,Cc1cc(C2CCCCC2)n(O)c(=O)c1.NCCO [CICLOPIROX OLAMINE],0.2225
18,O=C1O[C@H]([C@@H](O)CO)C(O)=C1O [ASCORBIC ACID],0.2513
19,CCN(CC)CC(=O)Nc1c(C)cccc1C.Cl,-0.01364
20,Cl.N[C@@H]1CCCCN(c2c(F)cc3c(=O)c(C(=O)O)cn(C4CC4)c3c2Cl)C1 [BESIFLOXACIN HYDROCHLORIDE],0.08463
